Some test systems named below: SR leukemia; RPMI-8226 leukemia; OVCAR-8 ovarian; OVCAR-5 ovarian; OVCAR-4 ovarian; SK-OV-3 ovarian; IGROV1 ovarian; OVCAR-3 ovarian; HS 578T breast; NCI/ADR-RES ovarian; BT-549 breast; MDA-MB-435 melanoma; SW-620 colon; MCF7 breast; HCT-116 colon; HCC-2998 colon; KM12 colon; T-47D breast.
Common to all, as to experiment: NCI-60 one-dose screen, 48 h (100 = growth as untreated, 0 = no growth, -100 = all killed)
Conditions in all cases: 10 µM unless noted

Compounds without any hit were thinned out: in the full panel of roughly 83,000, 20% have a hit.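 Percent growth is the endpoint: 0 to 100 indicates growth inhibition (40 means 60% inhibition), 0 means no net growth, and negative values indicate cell death.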 Values without a mark were called inactive. Active and inactive are the calls of the source. How the source made its calls: active means growth percent below 10; inactive means the rest.

Take `CCCCN1C(=O)/C(=c2\sc3n(c2=O)C2C(NN=3)N(CC)C(=O)N2CC)c2cccc(C)c21` (configuration not stated): the growth in the assay with SR leukemia is 15.1%; with RPMI-8226 leukemia, 20.3%; in the assay with OVCAR-8 ovarian, 44.6%; in the assay with OVCAR-5 ovarian, 50.9%; with OVCAR-4 ovarian, 53.8%; with SK-OV-3 ovarian, 82%. The growth is 34.7% in the assay with IGROV1 ovarian; 28.9% with OVCAR-3 ovarian; 34.4% in the assay on HS 578T breast; 24.6% in the assay on NCI/ADR-RES ovarian; 82.4% in the assay on BT-549 breast; -31% (active) in the assay on MDA-MB-435 melanoma. Moreover, the growth in the assay with SW-620 colon was 39.7%; in the assay on MCF7 breast, 21.1%; with HCT-116 colon it was 24.8%; in the assay with HCC-2998 colon, 61.1%; in the assay with KM12 colon, 33.3%.

With `CCOC(=O)c1ccc(NC2=C(Cl)C(=O)c3nc(C)ccc3C2=O)cc1`, the growth in the assay with SR leukemia is 22.6%; in the assay with RPMI-8226 leukemia, 4.69% (active); in the assay on OVCAR-8 ovarian it was 68.4%; in the assay with OVCAR-5 ovarian, 91.5%; in the assay with OVCAR-4 ovarian it was -62.7% (active); in the assay on SK-OV-3 ovarian it was 94.4%. The growth in the assay with IGROV1 ovarian was 7.95% (active); in the assay on OVCAR-3 ovarian, -18.8% (active); in the assay with HS 578T breast, 50.2%; in the assay on NCI/ADR-RES ovarian, 45.9%; with T-47D breast, -0.935% (active); in the assay with MDA-MB-435 melanoma, 21.6%. Also, the growth is -19.6% (active) in the assay with SW-620 colon; -14.5% (active) in the assay with MCF7 breast; 7.29% (active) in the assay with HCT-116 colon; 80.3% in the assay with HCC-2998 colon; 50.8% in the assay on KM12 colon.

Take `NC1C2CCC1CN(c1cnc(C(=O)Nc3cc(F)cc4cccnc34)cn1)C2` (configuration not stated): the growth in the assay with SR leukemia is 5.29% (active); with RPMI-8226 leukemia, 57%; in the assay on OVCAR-8 ovarian, 86%; in the assay with OVCAR-5 ovarian, 66.7%; in the assay with OVCAR-4 ovarian it was 18.5%; in the assay on SK-OV-3 ovarian, 97.1%. Also, the growth in the assay on IGROV1 ovarian is 16.3%; in the assay on OVCAR-3 ovarian, 46.3%; with HS 578T breast, 68.8%; with T-47D breast it was 34.2%; in the assay on BT-549 breast, 94.7%; in the assay with MDA-MB-435 melanoma, 75.5%. Further, the growth in the assay on SW-620 colon is 25%; in the assay with MCF7 breast it was 3.24% (active); in the assay on HCT-116 colon it was 15.8%; in the assay on HCC-2998 colon, 79.3%; in the assay with KM12 colon, 77.1%.

As for `CC(=C(c1ccc(OCCN(C)C)cc1)c1ccc(OCCN(C)C)cc1)c1ccc(Cl)cc1`, the growth in the assay on SR leukemia is -36.1% (active); in the assay on RPMI-8226 leukemia, -42.7% (active); in the assay with OVCAR-8 ovarian, -46.9% (active); with OVCAR-5 ovarian, -69% (active); with OVCAR-4 ovarian, -17.4% (active); with SK-OV-3 ovarian it was 77.5%. Moreover, the growth in the assay on IGROV1 ovarian is -76.8% (active); in the assay with OVCAR-3 ovarian, -55.5% (active); with HS 578T breast, -32.5% (active); in the assay with NCI/ADR-RES ovarian, -49.8% (active); in the assay on T-47D breast it was -53.7% (active); with MDA-MB-435 melanoma it was -82.8% (active). The growth in the assay on SW-620 colon is -71.5% (active); in the assay on MCF7 breast it was -77.6% (active); in the assay with HCT-116 colon, -65.1% (active); with HCC-2998 colon it was -87.7% (active); in the assay on KM12 colon, -65.2% (active).

`Cc1ccc2c(n1)C(=O)C(Cl)=C(Nc1ccc(C)c(C)c1)C2=O`: the growth in the assay with SR leukemia was 28.1%; in the assay with RPMI-8226 leukemia it was 11.1%; with OVCAR-8 ovarian it was 67.2%; in the assay on OVCAR-5 ovarian it was 91.6%; with OVCAR-4 ovarian, -29% (active); with SK-OV-3 ovarian, 99.1%. Also, the growth is -45.5% (active) in the assay with IGROV1 ovarian; -21.4% (active) in the assay with OVCAR-3 ovarian; 32.8% with HS 578T breast; 63.1% with NCI/ADR-RES ovarian; 3.29% (active) in the assay on T-47D breast; -82.6% (active) in the assay on MDA-MB-435 melanoma. For the same molecule, the growth with SW-620 colon was 33.5%; in the assay on MCF7 breast, -60.5% (active); in the assay on HCT-116 colon, 12.2%; in the assay on HCC-2998 colon, 57.6%; with KM12 colon, 51.9%.

For the molecule `CC1=C(SCC(=O)OCCCCCC(C)C)C(=O)c2ccccc2C1=O`, the growth in the assay on SR leukemia is 83.7%; in the assay on RPMI-8226 leukemia it was 61%; in the assay on OVCAR-8 ovarian it was 92.1%; in the assay on OVCAR-5 ovarian, 113%; with OVCAR-4 ovarian, 70.1%; in the assay with SK-OV-3 ovarian, 104%. The growth was 79.8% with IGROV1 ovarian; 74% in the assay with OVCAR-3 ovarian; 91.8% in the assay with HS 578T breast; 74.3% in the assay with T-47D breast; 94.4% in the assay with BT-549 breast; 102% in the assay with MDA-MB-435 melanoma. Moreover, the growth was 99.3% with SW-620 colon; 72.1% in the assay on MCF7 breast; 89.7% in the assay on HCT-116 colon; 110% in the assay with HCC-2998 colon; 91.2% in the assay with KM12 colon.

On to `C(=N\Nc1nc(N/N=C/c2ccc3c(c2)OCO3)nc(N2CCCCC2)n1)/c1ccc2c(c1)OCO2`, for which the growth with SR leukemia is 0.113% (active); in the assay with RPMI-8226 leukemia it was 56.2%; in the assay with OVCAR-8 ovarian, 90.1%; with OVCAR-5 ovarian it was 118%; with OVCAR-4 ovarian, 110%; in the assay on SK-OV-3 ovarian, 140%. For the same molecule, the growth is 76.9% in the assay on IGROV1 ovarian; 105% in the assay with OVCAR-3 ovarian; 104% in the assay with HS 578T breast; 85.5% with NCI/ADR-RES ovarian; 122% with BT-549 breast; 82.4% in the assay on SW-620 colon. The growth was 54.8% with MCF7 breast, 47.9% in the assay on HCT-116 colon, 83.8% with HCC-2998 colon and 86.2% with KM12 colon.

For `CCN(CC)CCOc1ccc(C(=C(C)Cc2ccc(OC)cc2)c2ccc(OCCN(CC)CC)cc2)cc1`, the growth was -26.6% (active) in the assay on SR leukemia; -25% (active) with RPMI-8226 leukemia; 74.5% with OVCAR-8 ovarian; 77.4% in the assay with OVCAR-5 ovarian; 89.1% in the assay on OVCAR-4 ovarian; 93.5% in the assay on SK-OV-3 ovarian. Also, the growth in the assay on IGROV1 ovarian was 68.9%; in the assay with OVCAR-3 ovarian it was 31.2%; in the assay with HS 578T breast, 72.9%; in the assay on NCI/ADR-RES ovarian it was 85.4%; in the assay with T-47D breast, 64.2%; in the assay with MDA-MB-435 melanoma it was -66.1% (active). Further, the growth with SW-620 colon is -6.4% (active); with MCF7 breast it was -33.8% (active); with HCT-116 colon it was 16.3%; in the assay with HCC-2998 colon it was 44.8%; in the assay with KM12 colon, 48.6%.

For `CCN(CC)S(=O)(=O)c1ccc(-c2nc(C(Cl)Cl)nc3cc(C)nn23)cc1`, the growth was 9.52% (active) with SR leukemia; -7.21% (active) with RPMI-8226 leukemia; 12.3% with OVCAR-8 ovarian; 41.5% with OVCAR-5 ovarian; 34.4% in the assay with OVCAR-4 ovarian; 18.4% with SK-OV-3 ovarian. The growth with IGROV1 ovarian is 12%; with OVCAR-3 ovarian, 21.1%; in the assay with HS 578T breast it was 35.6%; with NCI/ADR-RES ovarian, 14%; in the assay on T-47D breast, 60.9%; with MDA-MB-435 melanoma it was 14.8%. The growth with SW-620 colon was 6.12% (active); with MCF7 breast, 23.5%; with HCT-116 colon, 10%; in the assay with HCC-2998 colon, 23.8%; with KM12 colon, 8.52% (active).
